According to PubChem BioAssay AID1159580 (chemical genetic matrix, 2015):
In all, about 5,500 compounds went through this assay and about 2,000 (36%) were called active. Roughly 18% stayed inconclusive and do not appear here. Cut-off read from the data, not from the text of the source: active = normalized growth mostly below about 0.91 (no sharp cut-off); inconclusive = no clear call, values can overlap the other calls; inactive = mostly above about 0.92. This is one part of the list.

Experiment: chemical genetic growth profiling, strain panel (AID 1159580);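 note: tested at 20 µM; growth read once vehicle control cultures reached saturation at 30 °C; 1 = growth at the plate median or of vehicle wells; lower values mean less growth of the strain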
Conditions: S. cerevisiae deletion strains, growth OD

Measured: normalized growth

O=C(O)CCCCCCCC(O)C(O)CCCCCCO (stereo not given)
inactive: locus YHR030C, strain SLT2, stronger effect = lower value 1.02 | locus YHR079C, strain IRE1, stronger effect = lower value 1.01 | locus YJL095W, strain BCK1, stronger effect = lower value 1 | locus YJR066W, strain TOR1, stronger effect = lower value 0.935 | locus YLR113W, strain HOG1, stronger effect = lower value 0.987 | locus YNL183C, strain NPR1, stronger effect = lower value 0.954 | locus YOR231W, strain MKK1, stronger effect = lower value 0.991 | locus YPL256C, strain CLN2, stronger effect = lower value 1.01

Cn1cnc2c(NCc3ccccc3)nc(NCCO)nc21
inactive: locus YAL013W, strain DEP1, stronger effect = lower value 0.989 | locus YAL040C, strain CLN3, stronger effect = lower value 1.08 | locus YCL061C, strain MRC1 (second series), stronger effect = lower value 0.99 | locus YDR150W, strain NUM1, stronger effect = lower value 0.998 | locus YDR363W, strain ESC2, stronger effect = lower value 1.01 | locus YER002W, strain NOP16, stronger effect = lower value 1.05 | locus YGR078C, strain PAC10, stronger effect = lower value 0.988 | locus YGR229C, strain SMI1, stronger effect = lower value 0.991 | locus YJR075W, strain HOC1, stronger effect = lower value 0.981 | locus YMR263W, strain SAP30, stronger effect = lower value 0.984 | locus YMR307W, strain GAS1, stronger effect = lower value 1 | locus YNL175C, strain NOP13, stronger effect = lower value 1 | locus YNL197C, strain WHI3, stronger effect = lower value 0.982 | locus YNL224C, strain SQS1, stronger effect = lower value 1 | locus YNL322C, strain KRE1, stronger effect = lower value 0.992 | locus YOR083W, strain WHI5 (second series), stronger effect = lower value 0.988 | locus YPL055C, strain LGE1, stronger effect = lower value 1
